Records with an inconclusive call do not appear. A number with no mark means an inactive call. Active and inactive are the calls of the source. Calls come from the whole dose curve; as a rule, active = well fitted curve in the direction sought with a large enough effect in the repeat runs; inconclusive = weak or mixed curves; inactive = no such curve, though single readings can be large; an effect the other way counts as inactive or inconclusive.

This is an account of results in PubChem BioAssay (Tox21).
% is set by controls: 0 for no effect and ±100 for the full control effect.

The first assay can be described thus: A CellTox Green Cytotoxicity Assay to monitor cytotoxicity in HEK293 cells - 8 hour (AID 1224884). Note: nearly all actives have a fitted effect of over 35% in size. To be noted: CellTox Green fluorescence; series mostly up to 76.8 µM; cytotoxicity increase: at the top concentration. The method, boiled down: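 Fluorescence from a DNA-binding dye excluded by viable cells was measured repeatedly in the same HEK293 wells (600 cells/well) during continuous compound exposure at 37 C. Each assay gives one read point: 0, 8, 16, 24, 32 or 40 h.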
In the case of `Cc1ccc(N(C)C)cc1`, the result was inactive. As to `COc1ccc(NC(C)=O)cc1N`, the compound was classed as inactive. As for `C/C=C1/CC2C=CC1C2` (stereo not given), the compound was classed as inactive. For the compound `C#CCN(C)Cc1ccccc1`, the compound was called inactive. Take `C=C(C)C(=O)OCCOCCOCCOC(=O)C(=C)C`: the outcome was inactive. As for `CC(C)CC(=O)CC(C)C`, the call was inactive. For `CCC(O)OCCCOC` (stereo not given), the call was inactive. `OCc1cccnc1`: the compound was called inactive.

For `CC1=CCC2CC1C2(C)C` (stereo not given), the “cytotoxicity increase” value was 4.43%. Take `O=C(O)c1ccc2c(c1)C(=O)OC2=O`: the outcome was inactive. Take `CCCCCOC(C)=O`: the call was inactive. The same measure, in the same setting: the value for `O=C=NCCCCCCN=C=O` was “inactive”.

For the compound `CCc1ccc(CCOc2ccc(CC3SC(=O)NC3=O)cc2)nc1` (stereo not given), the call was inactive.

A further assay can be described thus: qHTS RealTime-Glo MT Cell Viability Assay in HepG2 cells - 16 hour (AID 1224885). Note: nearly all actives have a fitted effect of over 50% in size. The following applies: RealTime-Glo luminescence; series mostly up to 76.8 µM; activity change, negative = cytotoxic: at the top concentration. The method, boiled down: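 Compound treatment began 5 h after plating HepG2 cells (600/well) with NanoLuc luciferase and prosubstrate. Plates stayed at 37 C for 40 h; luminescence was captured at six time points, 0 h through 40 h.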
`CCCCN(CCCC)CCCC`: the call was inactive.

In the case of `CCOC(=O)NNc1nncc2ccccc12`, the outcome was inactive. Same read-out and setting: the same measure for `C[Si](O[Si](C)(C)C)O[Si](C)(C)C`: “inactive”.

With `N[C@@H](Cc1cc(I)c(Oc2cc(I)c(O)c(I)c2)c(I)c1)C(=O)O`, the outcome was inactive. As for `O=C(O)c1ccccc1C(c1ccc(O)cc1)c1ccc(O)cc1`, the result was inactive. For `CCCCCCCCC/C=C/CC1CC(=O)OC1=O` (stereo not given), the compound was classed as inactive. Turning to `C#C[C@]1(O)CC[C@H]2[C@@H]3CCC4=CC(=O)CC[C@@H]4[C@H]3CC[C@@]21C`, the call was inactive.

`CCCCCC(N)=O`: the compound was called inactive. Turning to `O=C(O)c1ccc(C(=O)O)cc1`, the result was inactive.

As for `CC1CCC(C(C)C)C(O)C1` (stereo not given), the result was inactive. For `CC1CCC2CC1C2(C)C` (stereo not given), the result was inactive.

Take `CSCCC=O`: the compound was classed as inactive.

On to `OCCOCCOCCO`, for which the result was inactive.

On to `O=c1[nH]nnc2ccccc12`, for which the compound was classed as inactive.

Take `CC(=O)CC(=O)Nc1ccccc1C`: the compound was called inactive.

For the compound `CN(C)CCC(c1ccccc1)c1ccccn1` (stereo not given), the compound was classed as inactive. Same read-out and setting: the same measure for `CCCCCC/C(C=O)=C\c1ccccc1`: “inactive”.
